# Data reported in PubChem BioAssay.
# Records with an inconclusive call do not appear. For some assays here: Measured potencies and affinities stand elsewhere. Calls of active or inactive are those of the source. Cut-off read from the data, not from the text of the source, unless noted: active = inhibition above about 80%; inactive = the rest.
# What was measured:
# [1] = molecular target: 6-phosphogluconate dehydrogenase, decarboxylating (Homo sapiens) (UniProt P52209); experiment: 6PGD enzyme inhibitors, primary screen, biochemical, human, recombinant enzyme, NADPH absorbance (AID 1159550;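 active = at least 20% inhibition of 6-phosphogluconate dehydrogenase activity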); settings: recombinant 6PGD, NADPH absorbance 341 nm; at 10 µM; stronger effect = higher value
# [2] = molecular target: Mitogen-activated protein kinase 7 (Homo sapiens) (UniProt Q13164); experiment: ERK5 transactivation activators in reporter cells, primary screen, cell-based, HTS (AID 1508626;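 active = luciferase signal above three times the same-plate solvent-only control wells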;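 note: luciferase driven by Gal4-ERK5 fusion binding five Gal4 sites before minimal TATA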); settings: HeLa Gal4-ERK5 transactivation, 18 h, at 5 µM, stronger effect = higher value
# [3] = polyglutamine-triggered caspase-3 activation inhibitors, cell-based (AID 1583); settings: polyglutamine-induced caspase-3 activation, cell assay; stronger effect = higher value;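 tested at 10 µM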
# [4] = suppressors of polyQ aggregation in yeast, 75Q-TubU reporter (AID 1593); settings: Yeast 75Q polyglutamine aggregation reporter
# [5] = rescue of polyQ-huntingtin neuronal dysfunction in worms, whole organism, C. elegans mechanosensory neurons, N-terminal huntingtin (AID 1599); settings: touch response, stronger effect = higher value
# [6] = inhibitors of mitochondrial cytochrome c release, biochemical, purified mitochondria (AID 1603); settings: stronger effect = lower value;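 note: mouse liver mitochondria challenged with calcium chloride; signal normalized to the plate average as 100%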
# [7] = inhibitors of polyQ protein aggregation (AID 1604); settings: polyglutamine-induced protein aggregation inhibition assay; stronger effect = higher value; tested at 2.5 µM
# [8] = enhancers of glutamate uptake in motor neurons, MN-1 cell line (AID 1612); settings: MN-1 motor neuron cells, stronger effect = higher value;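 note: tested at 1 µM final; 0% = mean of DMSO vehicle wells on each plate; positive means more glutamate uptake than control and negative means less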
# [9] = reducers of polyQ inclusions in PC12 cells, cell-based, NGF-treated PC12, GFPQ80 (AID 1614); settings: PC12 NGF-treated GFP-polyQ80 inclusion reduction;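 note: lower means fewer inclusions and 0 means no inclusions at all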
# [10] = suppressors of polyglutamine aggregation in yeast, 75Q-TubH (AID 1616); settings: S. cerevisiae 75Q-TubH polyglutamine aggregation suppression; stronger effect = higher value
# [11] = molecular target: ATP-dependent translocase ABCB1 (Homo sapiens) (UniProt P08183); experiment: MDR1 (ABCB1) efflux transporter inhibition, cell-based (AID 377; in the data active = fluorescence slope change above about 50%); settings: MDR1-expressing cells, fluorescent substrate accumulation slope; stronger effect = higher value; concentration not given here
# [12] = hESC survival regulators, cell-based (AID 493140; call rule not given here;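 note: cells exposed to compounds for four days before counting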); settings: human embryonic stem cell survival screen; stronger effect = higher value
# [13] = liver-stage malaria parasite growth inhibition, primary screen, cell-based, HepG2, luciferase luminescence, HepG2 viability (AID 624349; in the data active = parasite load remaining mostly below about 12%, no sharp cut-off; inactive = mostly above about 10%;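 note: 100% = mean of DMSO negative control wells on the same plate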); settings: P. berghei liver stage in HepG2, luciferase luminescence, concentration not given here; parasite load remaining: stronger effect = lower value; viability: measured here: HepG2 viability without parasites
# [14] = LFS_MB_P medulloblastoma growth inhibition, cell-based, chromothripsis tumors, cisplatin or BGB combos (AID 1671449); settings: LFS_MB_P medulloblastoma cells;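 note: cells exposed for 96 hours; 0% = vehicle DMSO and 100% = killing by high DMSO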
# [15] = HDN33 neuroblastoma growth inhibition, cell-based, chromothripsis tumors, cisplatin or BGB combos (AID 1671450); settings: HDN33 neuroblastoma cells, stronger effect = higher value;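 note: cells exposed to compound for four days; 0% = vehicle DMSO and 100% = cell killing by high DMSO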
# [16] = ICB984 medulloblastoma cell growth inhibition, synergistic combos for chromothripsis tumors, cisplatin or BGB combos (AID 1671451; call rule not given here;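 note: cells exposed for 96 hours before readout; 0% = vehicle DMSO and 100% = killing by high DMSO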); settings: ICB984 medulloblastoma cells, drug combinations, stronger effect = higher value
# [17] = LFS_MB_1R medulloblastoma cell growth inhibition, synergistic combos for chromothripsis tumors, cisplatin or BGB combos (AID 1671452); settings: LFS_MB_1R medulloblastoma cells, stronger effect = higher value;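 note: cells exposed for 96 hours before readout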
# [18] = HTB85 osteosarcoma cell growth inhibition, synergistic combos for chromothripsis tumors, BGB or cisplatin IC20 combos (AID 1671453); settings: HTB85 osteosarcoma cells, drug combinations, stronger effect = higher value;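 note: cells exposed for 96 hours before readout; 0% = vehicle DMSO and 100% = high DMSO killing control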
# [19] = CRL2098 osteosarcoma cell growth inhibition, synergistic combos for chromothripsis tumors, BGB or cisplatin IC20 combos (AID 1671454); settings: CRL2098 osteosarcoma cells, drug combinations, stronger effect = higher value;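 note: cells exposed for 96 h before readout; 0% = vehicle DMSO and 100% = killing by high DMSO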
# [20] = HD-MB03 medulloblastoma cell growth inhibition, synergistic combos for chromothripsis tumors, BGB or cisplatin IC20 combos (AID 1671455; in the data active = inhibition above about 83%;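 note: 0% = vehicle DMSO and 100% = high DMSO as cytotoxic control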); settings: HD-MB03 medulloblastoma cells, stronger effect = higher value
# [21] = UWB1.289 ovarian carcinoma cell growth inhibition, synergistic combos for chromothripsis tumors, BGB or cisplatin combos (AID 1671456); settings: UWB1.289 ovarian carcinoma cells, stronger effect = higher value;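 note: cells exposed to compound for four days; 0% = vehicle DMSO and 100% = killing by high DMSO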
# [22] = LFS_MB_2R medulloblastoma cell growth inhibition, synergistic combos for chromothripsis tumors, cisplatin combos (AID 1671457); settings: LFS_MB_2R medulloblastoma cells, stronger effect = higher value;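 note: cells exposed to compound for four days before readout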
# [23] = MDA-MB-436 breast carcinoma cell growth inhibition, synergistic combos for chromothripsis tumors, BGB or cisplatin combos (AID 1671458; call rule not given here;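 note: cells exposed for 96 hours; 0% = vehicle DMSO and 100% = killing by high DMSO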); settings: MDA-MB-436 breast carcinoma growth inhibition, drug combinations, stronger effect = higher value
# [24] = UWB1.289_BRCA1 ovarian cancer growth, cell-based, BGB or cisplatin combinations (AID 1671459); settings: UWB1.289 BRCA1 ovarian carcinoma, drug combinations, stronger effect = higher value
# [25] = human astrocyte viability loss, single and combined drugs, cytotoxicity control for chromothriptic childhood tumor combination screen, cell-based, BGB or cisplatin IC20 combos (AID 1671460); settings: Human astrocytes, drug combinations, stronger effect = higher value;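 note: cells exposed to compounds for 96 hours before viability readout; 0% = vehicle and 100% = killing control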
# [26] = growth inhibition of BT084 medulloblastoma cells, cell-based, ICGC_MB145, cisplatin and BGB IC40 combos (AID 1671461); settings: drug combinations, stronger effect = higher value;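 note: cells exposed to drugs for 96 hours; 0% = vehicle DMSO and 100% = high DMSO full killing control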
# [27] = growth inhibition of RCMB18 medulloblastoma cells, cell-based, cisplatin and BGB IC40 combos (AID 1671462); settings: stronger effect = higher value;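 note: cells exposed to compound for four days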
# [28] = growth inhibition of CRL1545 osteosarcoma cells, cell-based, cisplatin and BGB IC20 combos (AID 1671464); settings: stronger effect = higher value;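 note: cells exposed to compound for 96 hours before readout; 0% = vehicle DMSO and 100% = high DMSO killing control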
# [29] = measured here: combination with BGB IC40, at 0.05 µM
# [30] = measured here: with BGB IC20 combination, at 0.5 µM
# [31] = measured here: with cisplatin IC20 combination, at 0.5 µM
# [32] = measured here: combination with cisplatin, at 0.5 µM
# [33] = measured here: combination with cisplatin, at 5 µM
# Sequence of 6-phosphogluconate dehydrogenase, decarboxylating (Homo sapiens) (P52209 whole entry, looked up, the tested form may be a part): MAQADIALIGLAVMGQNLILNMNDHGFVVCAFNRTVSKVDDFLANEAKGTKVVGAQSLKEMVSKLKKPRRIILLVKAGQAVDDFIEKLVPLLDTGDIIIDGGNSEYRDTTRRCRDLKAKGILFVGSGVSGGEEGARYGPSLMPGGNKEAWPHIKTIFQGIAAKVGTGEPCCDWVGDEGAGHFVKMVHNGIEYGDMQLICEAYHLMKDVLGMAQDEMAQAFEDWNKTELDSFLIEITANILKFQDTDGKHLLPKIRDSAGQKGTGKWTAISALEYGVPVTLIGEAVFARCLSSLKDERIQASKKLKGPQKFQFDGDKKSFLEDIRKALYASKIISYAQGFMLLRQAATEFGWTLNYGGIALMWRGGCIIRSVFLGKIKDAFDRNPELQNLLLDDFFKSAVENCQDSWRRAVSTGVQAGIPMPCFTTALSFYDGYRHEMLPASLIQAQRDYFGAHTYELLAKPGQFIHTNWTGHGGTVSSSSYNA
# Sequence of Mitogen-activated protein kinase 7 (Homo sapiens) (Q13164 whole entry, looked up, the tested form may be a part): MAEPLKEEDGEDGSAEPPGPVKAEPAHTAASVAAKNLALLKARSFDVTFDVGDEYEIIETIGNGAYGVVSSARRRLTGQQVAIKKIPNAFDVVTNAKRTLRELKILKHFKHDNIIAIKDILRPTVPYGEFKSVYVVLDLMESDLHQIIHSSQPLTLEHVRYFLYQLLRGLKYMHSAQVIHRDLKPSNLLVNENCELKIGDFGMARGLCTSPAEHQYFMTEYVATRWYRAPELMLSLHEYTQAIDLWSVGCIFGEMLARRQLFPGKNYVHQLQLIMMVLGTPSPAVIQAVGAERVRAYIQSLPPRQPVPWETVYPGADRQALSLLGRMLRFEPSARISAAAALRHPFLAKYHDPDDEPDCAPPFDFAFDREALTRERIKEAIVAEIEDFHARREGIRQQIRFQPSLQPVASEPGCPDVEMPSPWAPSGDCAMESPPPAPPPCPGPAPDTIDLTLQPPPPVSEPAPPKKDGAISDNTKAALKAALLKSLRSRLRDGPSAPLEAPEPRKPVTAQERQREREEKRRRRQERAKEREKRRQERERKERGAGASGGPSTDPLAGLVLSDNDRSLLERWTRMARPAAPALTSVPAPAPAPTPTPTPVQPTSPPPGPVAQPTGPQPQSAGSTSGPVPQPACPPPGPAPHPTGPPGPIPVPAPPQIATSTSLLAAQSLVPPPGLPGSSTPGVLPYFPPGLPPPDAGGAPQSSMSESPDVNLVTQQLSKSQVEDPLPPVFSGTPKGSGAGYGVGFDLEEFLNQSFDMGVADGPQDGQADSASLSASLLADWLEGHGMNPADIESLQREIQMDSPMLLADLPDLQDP
# Sequence of ATP-dependent translocase ABCB1 (Homo sapiens) (P08183 whole entry, looked up): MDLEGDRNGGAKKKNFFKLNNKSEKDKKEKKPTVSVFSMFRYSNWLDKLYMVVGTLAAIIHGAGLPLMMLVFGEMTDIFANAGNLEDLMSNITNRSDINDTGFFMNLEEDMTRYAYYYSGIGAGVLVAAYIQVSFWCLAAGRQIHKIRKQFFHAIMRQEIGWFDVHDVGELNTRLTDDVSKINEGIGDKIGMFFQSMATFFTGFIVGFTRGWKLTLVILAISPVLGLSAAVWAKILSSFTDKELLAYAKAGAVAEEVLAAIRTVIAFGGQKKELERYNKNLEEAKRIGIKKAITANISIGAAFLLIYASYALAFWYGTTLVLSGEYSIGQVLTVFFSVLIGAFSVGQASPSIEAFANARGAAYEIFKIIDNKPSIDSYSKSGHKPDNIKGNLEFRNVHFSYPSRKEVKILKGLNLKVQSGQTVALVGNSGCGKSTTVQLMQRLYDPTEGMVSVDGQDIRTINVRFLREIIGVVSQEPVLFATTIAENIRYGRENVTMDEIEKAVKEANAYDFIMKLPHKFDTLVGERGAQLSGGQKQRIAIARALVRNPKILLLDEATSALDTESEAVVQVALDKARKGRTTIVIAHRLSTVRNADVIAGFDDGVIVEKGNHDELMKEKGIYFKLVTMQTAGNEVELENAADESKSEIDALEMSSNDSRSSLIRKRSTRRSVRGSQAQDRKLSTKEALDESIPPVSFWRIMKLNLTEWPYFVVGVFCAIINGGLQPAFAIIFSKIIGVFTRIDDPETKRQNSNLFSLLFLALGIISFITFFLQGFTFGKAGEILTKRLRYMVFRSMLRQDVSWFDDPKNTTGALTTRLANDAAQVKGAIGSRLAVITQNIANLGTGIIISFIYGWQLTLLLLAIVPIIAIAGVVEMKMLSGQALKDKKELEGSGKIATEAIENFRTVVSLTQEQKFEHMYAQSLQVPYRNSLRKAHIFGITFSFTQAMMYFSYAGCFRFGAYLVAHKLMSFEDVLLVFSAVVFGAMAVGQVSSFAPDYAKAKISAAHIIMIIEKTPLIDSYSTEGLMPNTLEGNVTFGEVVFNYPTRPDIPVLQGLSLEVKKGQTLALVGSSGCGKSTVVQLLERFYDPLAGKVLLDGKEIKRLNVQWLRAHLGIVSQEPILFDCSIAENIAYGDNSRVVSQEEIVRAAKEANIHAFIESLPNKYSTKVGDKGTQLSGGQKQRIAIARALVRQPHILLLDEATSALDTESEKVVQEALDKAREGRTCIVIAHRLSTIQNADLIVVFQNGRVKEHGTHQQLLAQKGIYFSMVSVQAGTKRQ
structure (smiles),measurement,setting,value
COc1cc(OC)c2c(=O)c(-c3ccccc3)coc2c1,inhibition,[1],10.4% (inactive)
same,luciferase signal,[2],68 AU (inactive)
COc1ccc2ccc(=O)oc2c1,inhibition,[1],6.96% (inactive)
same,luciferase signal,[2],44 AU (inactive)
CCC(C)C(N)C(=O)N1CCCC1C(=O)NC(C(=O)O)C(C)CC (centres undefined),inhibition,[3],-6.01%
same,score,[4],1.3
same,rescue above control,[5],1.96
same,cytochrome c release ratio,[6],0.74
same,inhibition of aggregation,[7],14.9%
same,glutamate uptake change,[8],11.9%
same,inclusion score,[9],2
same,aggregation suppression score,[10],1.44
same,inhibition,[1],-1.23% (inactive)
COc1cc(C)c(C(=O)Oc2cc(C)c(C(=O)O)c(O)c2C)c(O)c1C=O,inhibition,[1],2.14% (inactive)
same,luciferase signal,[2],120 AU (inactive)
COC1[C@H](O)[C@@H](O)C(O)[C@H](O)[C@H]1O (some centres undefined),inhibition,[1],-7.09% (inactive)
same,luciferase signal,[2],136 AU (inactive)
Cn1c(=O)[nH]c2nc[nH]c2c1=O,inhibition,[1],-4.63% (inactive)
same,luciferase signal,[2],56 AU (inactive)
CCOC(=O)CCCCCCCCCCCCC1C=CCC1 (centres undefined),inhibition,[3],-0.73%
same,score,[4],-0.7
same,rescue above control,[5],-1.18
same,cytochrome c release ratio,[6],1.01
same,inhibition of aggregation,[7],55.1%
same,glutamate uptake change,[8],-2.82%
same,inclusion score,[9],2
same,aggregation suppression score,[10],0.251
same,inhibition,[1],2.03% (inactive)
same,luciferase signal,[2],116 AU (inactive)
C=C(C)CCCC(C)CCOC(C)=O (centres undefined),inhibition,[1],8.09% (inactive)
same,luciferase signal,[2],68 AU (inactive)
CO[C@@H]1[C@@H](OC2OC(C)C(OC3CC(C)(O)C(O)C(C)O3)C(N(C)C)C2O)[C@@H](CC=O)C[C@@H](C)[C@@H](OC2CCC(N(C)C)C(C)O2)/C=C/C=C/C[C@@H](C)OC(=O)C[C@H]1O (some centres undefined),fluorescence slope change,[11],23.5% (inactive)
CNC1C(O)C(OC2C(N)CC(N)C(OC3OC(CN)=CCC3N)C2O)OCC1(C)O (centres undefined),fluorescence slope change,[11],28.9% (inactive)
same,survival,[12],9.33 (inactive)
same,parasite load remaining,[13],81.3% (inactive)
same,viability,[13],80.5%
CC1(C(=O)O)CCC2(C)CCC3(C)C(=CC(=O)C4C5(C)CCC(OC(=O)CCC(=O)O)C(C)(C)C5CCC43C)C2C1 (centres undefined),inhibition,"[14]; at 0.5 µM, stronger effect = higher value",-21.3% (inactive)
same,inhibition,"[14]; measured here: combination with BGB IC20, at 0.005 µM",-7.44%
same,inhibition,"[14]; measured here: combination with BGB IC40, at 0.005 µM",-24.5%
same,inhibition,[14]; [29],-6.64%
same,inhibition,"[14]; measured here: combination with cisplatin, at 0.5 µM, stronger effect = higher value",-25.4%
same,inhibition,"[14]; measured here: combination with cisplatin, at 5 µM, stronger effect = higher value",6.61%
same,inhibition,"[15]; BGB combo, at 5 µM",-10.4%
same,inhibition,[15]; at 0.5 µM,-10.5% (inactive)
same,inhibition,"[15]; cisplatin combo, at 5 µM",-11.2%
same,inhibition,[15]; [30],-1.57%
same,inhibition,[15]; [31],-3.76%
same,inhibition,"[15]; single agent, at 5 µM",0.047%
same,inhibition,"[16]; BGB IC20 combo, at 0.005 µM",-6.54%
same,inhibition,"[16]; BGB IC40 combo, at 0.005 µM",-25.3%
same,inhibition,"[16]; BGB IC40 combo, at 0.05 µM",3.64%
same,inhibition,[16]; at 0.5 µM,-16.5% (inactive)
same,inhibition,"[16]; cisplatin combo, at 0.05 µM",3.64%
same,inhibition,"[16]; cisplatin combo, at 0.5 µM",-24%
same,inhibition,"[16]; cisplatin combo, at 5 µM",-37.6%
same,inhibition,"[16]; measured here: 5 uM single agent, at 5 µM",-21.7%
same,inhibition,[17]; at 0.5 µM,-0.8% (inactive)
same,inhibition,[17]; [29],-15.6%
same,inhibition,[17]; [32],21.2%
same,inhibition,[17]; [33],-0.5%
same,inhibition,[18]; at 0.5 µM,-18% (inactive)
same,inhibition,"[18]; measured here: with BGB IC20, at 0.5 µM",-38.9%
same,inhibition,"[18]; measured here: with BGB IC20, at 5 µM",-13.2%
same,inhibition,"[18]; measured here: with cisplatin IC20, at 0.5 µM",-4%
same,inhibition,"[18]; measured here: with cisplatin IC20, at 5 µM",-11%
same,inhibition,"[18]; single agent, at 5 µM",-22.6%
same,inhibition,[19]; at 0.5 µM,-75% (inactive)
same,inhibition,"[19]; measured here: combination with BGB at IC20, at 0.5 µM",-54.3%
same,inhibition,"[19]; measured here: combination with cisplatin at IC20, at 0.5 µM",-113%
same,inhibition,[20]; at 0.5 µM,0.23% (inactive)
same,inhibition,"[20]; measured here: combo with BGB at IC20, at 0.5 µM",-6.04%
same,inhibition,"[20]; measured here: combo with cisplatin at IC20, at 0.5 µM",5.01%
same,inhibition,[21]; at 0.5 µM,-3.45% (inactive)
same,inhibition,"[21]; measured here: inhibition with BGB combination, at 0.05 µM",-24.1%
same,inhibition,"[21]; measured here: inhibition with cisplatin combination, at 0.05 µM",-15.6%
same,inhibition,[22]; at 0.5 µM,-24.3% (inactive)
same,inhibition,[22]; [32],-26.3%
same,inhibition,[22]; [33],-19.2%
same,inhibition,[23]; at 0.5 µM,-23.5% (inactive)
same,inhibition,"[23]; measured here: BGB combination, at 0.5 µM",-21%
same,inhibition,"[23]; measured here: BGB combination, at 5 µM",-30.2%
same,inhibition,"[23]; measured here: cisplatin combination, at 0.5 µM",-40.5%
same,inhibition,"[23]; measured here: cisplatin combination, at 5 µM",-24%
same,inhibition,"[24]; BGB combination, concentration series, at 5 µM",-13.7%
same,inhibition,[24]; at 0.5 µM,-12.8% (inactive)
same,inhibition,"[24]; cisplatin combination, concentration series, at 5 µM",3.23%
same,inhibition,[25]; at 0.5 µM,-10.9% (inactive)
same,inhibition,"[25]; measured here: combo with BGB IC20, at 0.5 µM",-14.8%
same,inhibition,"[25]; measured here: combo with cisplatin IC20, at 0.5 µM",-13.4%
same,inhibition,[26]; at 0.5 µM,-17.1% (inactive)
same,inhibition,"[26]; cisplatin combination, at 0.5 µM",5.31%
same,inhibition,"[26]; cisplatin combination, at 5 µM",-38.2%
same,inhibition,"[26]; measured here: BGB IC40 combination 0.05 uM, at 0.05 µM",-1.75%
same,inhibition,"[26]; single agent, at 5 µM",-40.2%
same,inhibition,[27]; at 0.5 µM,-19.6% (inactive)
same,inhibition,"[27]; cisplatin combo, at 5 µM",13.2%
same,inhibition,"[27]; measured here: BGB IC40 combination, at 0.05 µM",-21.9%
same,inhibition,[27]; [32],-3.15%
same,inhibition,"[27]; single agent, at 5 µM",-16.1%
same,inhibition,[28]; at 0.5 µM,-42.7% (inactive)
same,inhibition,[28]; [30],-46.3%
same,inhibition,[28]; [31],-40.9%
same,inhibition,"[28]; single agent, at 0.05 µM",5.52%
same,inhibition,"[28]; single agent, at 5 µM",7.12%
